Shiga inhibitor: Shiga toxin inhibition; Vero cells, Shiga toxin protein synthesis inhibition reporter; 290,000 compounds, 9.2% hits; inhibition, % at 38.7 µM; in the data active = inhibition mostly above about 28%, no sharp cut-off; inactive = mostly below about 43%; also: 0% is about no effect
SARS PLpro yeast: inhibitors of SARS-CoV papain-like protease in yeast. S. cerevisiae expressing SARS-CoV PLpro, growth rescue. Potency, µM (doses to about 32.9 µM), for the others: at the top dose activity, positive = growth rescue, most hits filed as activators. 330,000 compounds, 0.19% hits; calls by dose curve; also: potency is read from the fitted curve at half-maximal effect; 0% is about no effect; nearly all actives have a fitted effect of over 55% in size
Cycloheximide cs: counter-screen hit for Shiga toxin inhibitors, cycloheximide; 300,000 compounds, 12% hits; max response, %; cell reporter, cycloheximide protein synthesis inhibition counterscreen; in the data active = max response mostly above about 13%, no sharp cut-off; inactive = mostly below about 14%; also: read at 38.3 µM for the half of the compounds with a filed dose; 0% is about no effect
AmpC detergent: inhibitors of E. coli AmpC beta-lactamase with detergent. P00811. AmpC hydrolysis of nitrocefin, absorbance 480 nm, 0.01% Triton. Potency, µM (series often up to 114 µM), inactives show at the top dose activity change, negative = inhibition, actives largely listed as inhibitors. 370,000 compounds, 0.041% hits;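 also: potency is read from the fitted curve at half-maximal effect; 0% = no-compound wells and -100% = no-enzyme wells; nearly all actives have a fitted effect of over 25% in size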
Target sequence (P00811 whole entry, looked up): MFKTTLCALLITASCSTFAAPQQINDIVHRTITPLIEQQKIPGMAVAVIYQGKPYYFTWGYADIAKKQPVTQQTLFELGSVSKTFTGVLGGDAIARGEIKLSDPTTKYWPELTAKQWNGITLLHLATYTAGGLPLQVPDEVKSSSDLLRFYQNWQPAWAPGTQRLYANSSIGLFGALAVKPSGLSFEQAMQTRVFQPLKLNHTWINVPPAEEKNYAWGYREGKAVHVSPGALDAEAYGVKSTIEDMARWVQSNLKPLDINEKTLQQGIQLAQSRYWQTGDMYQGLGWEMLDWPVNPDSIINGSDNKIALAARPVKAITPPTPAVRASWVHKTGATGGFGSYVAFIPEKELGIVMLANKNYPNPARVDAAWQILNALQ
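20 mM phosphate pH 7.0 + 0.01% (detergent screen) or 0.0001% Triton X-100; 5.3 nM AmpC reagent; cpd preinc 15 min RT; nitrocefin (800 uM stock) to start; A480 q20 s × 4 min; Activity was normalised to no-enzyme and no-compound control wells.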
AMA1 RON2 block: AMA1-RON2 (P. falciparum) interaction inhibition; AlphaScreen AMA1-biotinylated RON2 peptide binding; 360,000 compounds, 0.2% hits; Potency, µM (series often up to 58.2 µM), without a hit: at the highest dose activity change, negative = inhibition, hits mostly inhibitors;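 also: potency is read from the fitted curve at half-maximal effect; 0% = vehicle wells and -100% = peptide control; nearly all actives have a fitted effect of over 45% in size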
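AMA1 (3D7) with his tag at 25 nM final met compounds first, then biotinylated RON2 peptide at 25 nM; detection used donor plus acceptor beads, 10 µg/mL apiece, read by AlphaScreen after 30 min at room temperature.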
AmpC no deterg: blocks E. coli AmpC beta-lactamase in detergent-free assay. Potency, µM (series often up to 57.1 µM), inactives show at the top dose activity change, negative = inhibition, actives largely listed as inhibitors. AmpC nitrocefin hydrolysis, absorbance 480 nm, 0.0001% Triton. P00811. 330,000 compounds, 0.52% hits;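 also: potency is read from the fitted curve at half-maximal effect; plate controls were no compound for no effect and no enzyme for full effect; nearly all actives have a fitted effect of over 20% in size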
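20 mM phosphate pH 7.0 + 0.01% (detergent screen) or 0.0001% Triton X-100; 5.3 nM AmpC reagent; cpd preinc 15 min RT; nitrocefin (800 uM stock) to start; A480 q20 s × 4 min; Activity was normalised to no-enzyme and no-compound control wells.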
Active calls of the source: *; u = inconclusive; x = not tested or not shown; + = active, no number; [ ] = remark or other dose. Shown is part of a subset that was picked to be rich in hits. Unless noted, calls follow the shape of the dose curve; as a rule, active = well fitted curve in the direction sought with a large enough effect; inconclusive = small, poorly fitted or top-dose-only effect, or another doubt; inactive = no such curve, though single readings can be large; an effect the other way counts as inactive or inconclusive.

SMILES	Shiga inhibitor	SARS PLpro yeast	Cycloheximide cs	AmpC detergent	AMA1 RON2 block	AmpC no deterg
Cc1cc2nn(-c3ccccc3)nc2cc1NC(=O)c1cccc2c(Cl)cccc12	x	x	x	0.2%	x	x
CCCCn1c(N)c(N(CC(C)C)C(=O)c2c(-c3ccccc3)noc2C)c(=O)[nH]c1=O	x	-0.1%	x	-8.0%	-3.6%	-8.4%
CN=C(C)c1c(O)c2ccccc2oc1=O	20.3	-17.7%	18.1*	3.3%	-1.0%	-27.7%
S=c1[nH]cc(-c2ccc(Cl)cc2)n1Cc1ccccc1	13.4	0.6%	14.0*	7.3%	70.2%	-30.3%
COCCn1c(C)cc(/C=N/NC(=O)c2cc3ccccc3cc2O)c1C	x	-6.5%	x	6.5%	44.4%	-40.2%
O=C(NN=C(Cc1ccccc1)Cc1ccccc1)c1ccc(F)cc1	76.6*	-12.5%	35.9*	0.0%	79.2%	-31.1%
O=S(=O)(c1ccccc1)c1nc(-c2ccco2)oc1NCc1ccccc1	15.0	6.9%	9.0	u	-9.9%	-39.9%
COc1ccc(-c2cn3c(n2)CCC3)cc1	53.7*	-5.5%	37.8*	-11.6%	-7.5%	0.0%
Clc1cccc(Cl)c1/C=C/c1nc2ccccc2[nH]1	78.1*	-47.9%	30.9*	-12.9%	9.1%	-47.1%
CCCCNC(=O)c1cc(C)nc2ccccc12	-5.1	0.0%	-1.8	3.9%	3.3%	-11.7%
O=C(Nc1nccs1)c1ccc(Br)s1	60.4*	-7.8%	54.3*	u	111.0%	-23.6%
Cc1nc(N)sc1C(=O)N/N=C/c1ccccc1[N+](=O)[O-]	126.1*	-2.4%	35.6*	-6.8%	x	-20.7%
C/C(=N\NC(=O)c1cc(C2CC2)nc2ccccc12)c1ccc(O)cc1O	-10.4	u	-7.6	u	53.4%	u
COc1ccc(CC(=O)N/N=C(\C)CC(=O)Nc2ccc(N(C)C)cc2)cc1OC	-5.2	-1.5%	-2.6	-4.1%	18.9%	29.8%
O=C(NCCN1CCOCC1)c1ccc(CS(=O)(=O)c2ccc(Br)cc2)o1	x	x	x	x	5.2%	x
O=[N+]([O-])c1ccc(N/N=C/c2cccc(O)c2O)cc1	x	-11.3%	27.3*	-14.7%	-2.7%	17.8µM*
CC(C)CCn1c(Sc2nc3ccccc3o2)nc2c1c(=O)[nH]c(=O)n2C	68.7*	-2.7%	72.5*	-1.6%	9.9%	-10.5%
COc1ccc(Cl)cc1C(=O)NNC(=O)CCNC(C)=O	7.3	1.4%	2.5	1.0%	28.4%	-22.4%
O=C(/C=C/c1ccc(F)cc1)NCCC1=CCCCC1	117.4*	0.7%	33.3*	-14.3%	9.6%	86.7%
CN(C)c1ccc(C=c2c3ccccc3n3c2cc(-c2ccc(Cl)cc2)[n+]3C)cc1	x	x	x	x	17.8µM*	x
COc1ccc(C(=O)Nc2nc3ccccc3[nH]2)cc1OC	86.5*	-2.3%	41.8*	1.5%	27.8%	-27.3%
COCCNC(=S)N/N=C(\C)c1ccc(OC(F)F)cc1	-5.8	0.5%	-1.6	-10.3%	70.8%	-9.4%
COc1ccc(Cn2c(SCc3ccc(C)cc3)nc3cc(OC)c(OC)cc3c2=N)cc1Cl	-3.4	-28.5%	-1.6	-7.3%	-2.8%	63.7%
CC(C)c1ccc(/C=C/c2[nH]c(=O)[nH]c(=O)c2[N+](=O)[O-])cc1	18.8*	3.3%	12.7*	-14.3%	-11.2%	-42.4%
CCOc1ccc(OCCSc2nc3ccccc3o2)cc1	25.8	-14.8%	15.4*	2.6%	18.0%	-13.0%
SMILES	Shiga inhibitor	SARS PLpro yeast	Cycloheximide cs	AmpC detergent	AMA1 RON2 block	AmpC no deterg
CN1CCN(c2ccc(NC(=O)c3ccc4ccccc4c3)cc2)CC1	85.4*	1.9%	30.8*	-6.8%	-20.9%	21.9%
COc1ccc(C2=NO[C@@](CC(=O)O)(C(=O)Nc3ccc4c(c3)OCCO4)C2)cc1	61.6*	3.2%	30.4*	3.5%	-16.3%	-20.5%
Cn1c(N)cc(=O)n(Cc2ccccc2)c1=O	-10.6	-1.2%	-2.9	-14.0%	-1.3%	-23.6%
O=C(Nc1ccc(N2CCOCC2)c(Cl)c1)C1CCCCC1	128.8	-5.6%	52.3*	11.2%	-4.5%	-14.2%
CCOc1ccc(C(=O)NC2CCCCCCC2)cc1	x	x	x	x	-6.3%	x
Nc1nc(Nc2ccccc2Br)nc(C(F)(F)F)n1	24.3	-11.2%	11.7	u	-5.1%	-9.0%
O=C(CN1C(=O)S/C(=C\C=C\c2ccccc2)C1=O)Nc1cccc(O)c1	38.0*	-11.5%	33.6*	-9.2%	2.6%[2.32 µM]	-50.9%
CCOC(=O)C1=C(COC(=O)CC(C)c2ccccc2)NC(=O)NC1C (centres undefined)	x	0.5%	x	-2.7%	-2.1%	-1.1%
Cc1ncoc1C(=O)N1CCCC(C(=O)c2ccc(C(F)(F)F)cc2)C1 (centres undefined)	9.0	0.6%	5.8	u	0.5%	-25.4%
COc1cccc(/C=C/C(=O)Nc2ccc3nc4n(c(=O)c3c2)CCCC4)c1OC	41.8*	1.2%	23.1	-6.4%	52.7%	188.5%
Cc1ccc(C)c(-c2nn(CC(=O)Nc3cc(F)ccc3F)c(=O)c3c2CCCC3)c1	x	x	x	14.3%	x	x
CCOc1cc(S(=O)(=O)NCc2ccccn2)c(C)cc1C	-6.3	2.7%	3.1	-6.7%	x	0.9%
Cc1ccc(NC(=O)Cn2cnc3c(oc4nc5c(cc43)COC(C)(C)C5)c2=O)cc1	3.6	10.0%	-1.6	-11.5%	41.6%	-18.5%
CC(C)(C)c1ccc(NC(=O)C2CCCN(c3cnccn3)C2)cc1 (centres undefined)	34.4	-30.7%	15.9*	-6.3%	7.3%	71.6%
Cc1cc(NC(=O)c2ccc(C)s2)n(-c2nc3ccccc3[nH]2)n1	32.9*	4.3%	11.0	6.8%	70.9%	-15.8%
Cc1ncc(CO)c(/C=N/NC(=O)c2cc(Br)ccc2O)c1O	12.3	u	7.6	-11.5%	3.98µM*	-26.9%
Cc1cc(NC(=O)/C=C/c2cccc(Cl)c2)n(-c2nc3ccccc3[nH]2)n1	+	14.1%	65.6*	8.2%	70.1%	-23.7%
CC(C)(C)C1CCc2c(sc3nc(SCC(=O)O)nc(N)c23)C1 (centres undefined)	34.4	0.8%	15.8*	1.6%	-1.1%	-28.4%
O=C(O)C1C2C=CC(C2)C1C(=O)NCCc1ccccc1 (centres undefined)	30.0*	-1.7%	12.5	-2.0%	-4.2%	-14.8%
CCOc1ccc(Cl)cc1/C=N/NC(=O)c1ccccc1	65.3*	-10.6%	28.9*	-4.0%	6.4%	-24.5%
O=[N+]([O-])c1ccccc1N/N=C/c1ccccc1	62.4*	-2.8%	35.1*	-3.7%	-8.0%	-31.2%
Cc1ccc(N2CC(C(=O)Nc3ccc4c(c3)OCCO4)CC2=O)cc1C (centres undefined)	52.8*	1.1%	16.4	-3.9%	2.8%	-4.4%
CCc1noc(C)c1C(=O)NCCN1C(=O)S/C(=C\c2ccc(OC)cc2)C1=O	x	1.9%	x	-4.5%	3.7%	-23.4%
Cc1nnc(SCC2=C(C(=O)O)N3C(=O)C(NC(=O)COc4ccccc4)C3SC2)s1 (centres undefined)	x	-5.4%	x	1.6%	16.4%	-14.6%
CCn1c2ccccc2c2cc(/C=N/NC(=O)c3cc(O)cc(O)c3)ccc21	6.4	-0.6%	4.1	3.5%	-7.2%	-2.7%
CCN(C(=O)c1ccc2c(Cl)c3c(nc2c1)CCC3)c1cccc(C)c1	15.5	-1.8%	22.1*	-13.9%	x	296.8%
COc1ccc(CCNC(=O)C2(C)CCC(=O)N2Cc2ccc(F)cc2Cl)cc1OC (centres undefined)	-1.9	0.5%	1.4	0.7%	14.4%	100.5%
